Source: PubChem (several laboratories)
Sampled rows, rich in hits. Any-hit rate of the full collection: about 32%.
CYP2C9 activ: CYP2C9 (human) activation | AID 1024 | actives 1.4% (n = 96,000) | activation factor at 5 µM | recombinant CYP2C9, luciferin-H conversion, luminescence; active compounds read high; factor 1 = untreated enzyme, 0 = blocked | P11712;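 active = activation factor of 2 or more for CYP2C9 at a 5 µM dose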;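 also: 0 = sulfaphenazole-blocked wells and 1 = vehicle-only wells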
Target sequence (P11712 whole entry, looked up): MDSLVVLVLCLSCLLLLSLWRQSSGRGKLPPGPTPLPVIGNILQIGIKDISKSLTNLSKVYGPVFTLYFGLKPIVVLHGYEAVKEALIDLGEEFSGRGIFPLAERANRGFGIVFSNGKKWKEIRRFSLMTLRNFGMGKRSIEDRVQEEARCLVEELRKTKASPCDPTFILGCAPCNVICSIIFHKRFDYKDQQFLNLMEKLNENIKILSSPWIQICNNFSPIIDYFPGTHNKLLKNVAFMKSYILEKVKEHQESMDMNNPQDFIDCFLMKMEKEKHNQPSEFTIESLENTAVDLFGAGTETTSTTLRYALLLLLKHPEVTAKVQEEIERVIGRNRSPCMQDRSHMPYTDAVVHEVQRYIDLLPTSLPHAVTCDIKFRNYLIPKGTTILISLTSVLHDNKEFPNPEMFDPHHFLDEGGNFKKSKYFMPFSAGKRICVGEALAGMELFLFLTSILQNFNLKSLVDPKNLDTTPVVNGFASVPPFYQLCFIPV
PostGolgi ctrl: inhibits growth of the yeast control strain; actives 5% (n = 98,000); inhibition, % at 10 µM; efflux-deficient yeast background strain, growth absorbance A615, 16 h
CYP2C9 inh: inhibitors of human CYP2C9; CYP2C9 Supersomes, luciferin-H conversion, luminescence; actives 20% (n = 96,000); inhibition, % at 5 µM; P11712; AID 777;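 active = blocking of liver enzyme CYP2C9 beyond about 50% at 5 µM, limit read from the data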
PostGolgi yeast: growth inhibition of a yeast mutant, post-Golgi transport screen | post-Golgi transport phenotypic cell assay | inhibition, % at 10 µM | actives 0.9% (n = 98,000) | AID 739;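 also: yeast cells grown in 1536-well plates; yeast grown about 18 h at 30C before absorbance read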
CYP2C19 activ: increases human CYP2C19 enzyme activity; recombinant CYP2C19, luciferin-H EGE luminescence; active compounds read high; 0 = fully inhibited enzyme, 1 = untreated enzyme; activation factor at 5 µM; 96,000 tested, under 10 active;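 active = activation factor of at least 2 at 5 µM in the primary screen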;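 also: 0 = wells with 2.5 mM tranylcypromine and 1 = vehicle-only wells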
CYP2C19 inh: blocks human cytochrome P450 2C19; P33261; CYP2C19 Supersomes, luciferin-H EGE luminescence, 30 min; inhibition, % at 5 µM; actives 21% (n = 96,000); AID 778;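 active = CYP2C19 inhibition above a set limit at 5 µM in the primary screen, cut at about 50% in these data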;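 also: plate controls were negative control wells for no effect and 2.5 mM tranylcypromine positive control for full effect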
* = called active by the depositor. Rule as the data show it, unless noted: active = inhibition above about 30%; inactive = the rest.

For COCCNC(=O)CSc1nc2cc(OC)c(OC)cc2c(=O)n1Cc1ccc(OC)cc1 the results were CYP2C9 activ 0.6, PostGolgi ctrl 46.1*, CYP2C9 inh 42.6, PostGolgi yeast 4.9, CYP2C19 activ 0.9 and CYP2C19 inh 10.7.
COc1cc2c(cc1OC)C1=NC(=O)CN1C(SCc1ccccc1)=N2 was read as CYP2C9 activ 1.1, PostGolgi ctrl 18.3, CYP2C9 inh -9.5, PostGolgi yeast 22.4, CYP2C19 activ 1.1 and CYP2C19 inh -11.3.
Cc1cnc(-c2nnc(N(C)C(=O)c3ccccn3)s2)cn1 was read as CYP2C9 activ 1.2, CYP2C9 inh -22.0, CYP2C19 activ 1.2 and CYP2C19 inh -24.5.
`Cc1cccc(NC(=O)CCN2CC(C)OC(C)C2)c1` (configuration not stated) gave CYP2C9 activ 1, PostGolgi ctrl 0.8, CYP2C9 inh 2.5, PostGolgi yeast -4.3, CYP2C19 activ 0.3 and CYP2C19 inh 72.9*.
For O=c1cc(NCc2ccccc2)c2ccccc2o1 the results were CYP2C9 activ 1, PostGolgi ctrl 9.9, CYP2C9 inh -1.1, PostGolgi yeast -4.9, CYP2C19 activ 0.3 and CYP2C19 inh 66.0*.
For Cc1ccc2[nH]c(=O)c(C(c3nnnn3CC3CCCO3)N3CCc4ccccc4C3)cc2c1 (configuration not stated) the results were CYP2C9 activ 0.9, PostGolgi ctrl 3.1, CYP2C9 inh 5.1, PostGolgi yeast 19.3, CYP2C19 activ 0.9 and CYP2C19 inh 12.5.
`Cc1cc(SCc2ccccc2)nc(=O)[nH]1` gave CYP2C9 activ 1, PostGolgi ctrl 10.8, CYP2C9 inh 4.3, PostGolgi yeast 6.4, CYP2C19 activ 0.9 and CYP2C19 inh 9.1.
CCOC(=O)CSc1nc2ccc(N3CCOCC3)cc2c(=O)n1Cc1ccc2c(c1)OCO2 was read as CYP2C9 activ 0.3, PostGolgi ctrl 25.8, CYP2C9 inh 74.8*, PostGolgi yeast -1.0, CYP2C19 activ 0.2 and CYP2C19 inh 81.1*.
`COc1ccccc1CC(=O)NCc1ccc2c(c1)OCO2` gave CYP2C9 activ 1, PostGolgi ctrl 10.6, CYP2C9 inh 4.1, PostGolgi yeast 1.0, CYP2C19 activ 0.1 and CYP2C19 inh 90.1*.
`CCCCNCc1cc(Cl)c(OCCC)c(OCC)c1` gave CYP2C9 activ 0.6, PostGolgi ctrl 18.3, CYP2C9 inh 35.1, PostGolgi yeast -27.8, CYP2C19 activ 0.3 and CYP2C19 inh 68.0*.
`CCOC(=O)N1CCC(NC(=O)CN2C(=O)CCSc3ccccc32)CC1` gave CYP2C9 activ 0.9, PostGolgi ctrl -2.6, CYP2C9 inh 8.2, PostGolgi yeast 6.3, CYP2C19 activ 0.9 and CYP2C19 inh 11.8.
`CCCC1(CCC)NC(=O)N(CC(=O)Nc2cccc(OC)c2)C1=O` gave CYP2C9 activ 1, PostGolgi ctrl 19.3, CYP2C9 inh -0.2, PostGolgi yeast 8.8, CYP2C19 activ 1 and CYP2C19 inh 3.9.
For O=S(=O)(Nc1ccc2c(c1)OCCO2)c1cccc2nsnc12 the results were CYP2C9 activ 0.7, PostGolgi ctrl 3.7, CYP2C9 inh 34.7, PostGolgi yeast 0.5, CYP2C19 activ 0.4 and CYP2C19 inh 59.7*.
CCCCNC(=O)c1onc(CSc2cccc(F)c2)c1C(=O)O was read as CYP2C9 activ 0.3, PostGolgi ctrl 15.2, CYP2C9 inh 65.6*, PostGolgi yeast -5.9, CYP2C19 activ 0.9 and CYP2C19 inh 9.3.
CC(Cc1cccs1)NC(=O)Nc1ccc(Cl)c(Cl)c1 (configuration not stated) was read as CYP2C9 activ 0.3, PostGolgi ctrl 69.2*, CYP2C9 inh 69.0*, PostGolgi yeast -4.1, CYP2C19 activ 0.3 and CYP2C19 inh 73.0*.
C=CCn1c(SCC(=O)Nc2ccc(C)cc2C)nnc1-c1cccnc1 was read as CYP2C9 activ 0.1, PostGolgi ctrl 14.3, CYP2C9 inh 86.9*, PostGolgi yeast 11.4, CYP2C19 activ 0.6 and CYP2C19 inh 44.9.
`C=CCn1c(Cc2cccs2)nnc1SCC(=O)Nc1ccc(OC)cc1` gave CYP2C9 activ 0.8, PostGolgi ctrl 6.9, CYP2C9 inh 22.8, PostGolgi yeast -3.8, CYP2C19 activ 0.8 and CYP2C19 inh 20.6.
For O=C1NC2(CCCc3ccccc32)C(=O)N1CCOc1ccc(Br)cc1 (configuration not stated) the results were CYP2C9 activ 0.8, PostGolgi ctrl -0.3, CYP2C9 inh 16.1, PostGolgi yeast 15.7, CYP2C19 activ 1 and CYP2C19 inh 4.8.
Screening Cc1cccc(C)c1NC(=O)N1CCC(n2cnc3ccccc32)CC1 returned CYP2C9 activ 1.2, PostGolgi ctrl -3.8, CYP2C9 inh -17.1, PostGolgi yeast 13.9, CYP2C19 activ 1 and CYP2C19 inh 2.9.
`Cc1ccc(-n2c(Cc3cccs3)nnc2SCC(=O)Nc2ccc(S(N)(=O)=O)cc2)cc1` gave CYP2C9 activ 0.3, PostGolgi ctrl 6.0, CYP2C9 inh 74.1*, PostGolgi yeast 3.6, CYP2C19 activ 0.4 and CYP2C19 inh 63.4*.
For Cc1ccc(C2CC(c3cccc(C)c3)n3ncnc3N2)cc1 (configuration not stated) the results were CYP2C9 activ 0.4, PostGolgi ctrl 0.5, CYP2C9 inh 57.3*, PostGolgi yeast 4.8, CYP2C19 activ 0 and CYP2C19 inh 95.5*.
Cc1ccc(C(=O)NN(C)c2nc3ccccc3nc2C(F)(F)F)cc1 was read as CYP2C9 activ 1.6, PostGolgi ctrl -3.4, CYP2C9 inh -62.8, PostGolgi yeast 8.3, CYP2C19 activ 0.7 and CYP2C19 inh 30.4.
COC(=O)C(CC(=O)c1ccc(Cl)cc1)c1ccc(C(C)C)cc1 (configuration not stated) was read as CYP2C9 activ 1.2, PostGolgi ctrl 3.0, CYP2C9 inh -24.9, PostGolgi yeast 20.5, CYP2C19 activ 1 and CYP2C19 inh 2.0.
Screening Cc1ccc(S(=O)(=O)N2CCOCC2)cc1C(=O)O returned CYP2C9 activ 1, PostGolgi ctrl 18.9, CYP2C9 inh -0.8, PostGolgi yeast 20.3, CYP2C19 activ 1 and CYP2C19 inh -3.4.
`CC1=C(C(=O)NCCN2CCOCC2)C2(CCC(C)CC2)OC1=O` (configuration not stated) gave CYP2C9 activ 0.9, PostGolgi ctrl 25.0, CYP2C9 inh 10.3, PostGolgi yeast -8.7, CYP2C19 activ 0.7 and CYP2C19 inh 26.0.
COc1cccc(C2NC(=O)c3sc(=S)n(-c4ccccc4)c3N2)c1 (configuration not stated) was read as CYP2C9 activ 0.1, PostGolgi ctrl 9.4, CYP2C9 inh 88.1*, PostGolgi yeast -2.8, CYP2C19 activ 0.4 and CYP2C19 inh 56.9*.
CCN(CC(O)Cn1c2ccccc2c2ccccc21)S(=O)(=O)c1ccc(C)cc1 (configuration not stated) was read as CYP2C9 activ 0.1, PostGolgi ctrl 54.8*, CYP2C9 inh 89.7*, PostGolgi yeast -3.0, CYP2C19 activ 0 and CYP2C19 inh 98.9*.
For COc1cc(OC)cc(C(=O)NCCOc2ccccc2)c1 the results were CYP2C9 activ 0.9, PostGolgi ctrl 1.4, CYP2C9 inh 13.6, PostGolgi yeast -0.3, CYP2C19 activ 0.4 and CYP2C19 inh 62.3*.
